Assay results published in PubChem BioAssay AID493084 (National Center for Advancing Translational Sciences (NCATS), 2011).
Several values for one entry are separate records, joined by “and”; a condition that tells them apart may be missing. Identical values can stand only once. Among all 360,000 compounds or so, about 650 (0.18%) were called active. This is one part of a sample in which actives are shown more often than they occur. Rule as the data show it: active = activation above about 30%; inactive = the rest.

biological target: Thyrotropin-releasing hormone receptor (Homo sapiens) (UniProt P34981); test: qHTS for Small Molecule Agonists and Allosteric Enhancers of Human TRH Receptor: Primary Screen for Agonists.; also: 0% is about no effect; conditions: TRHR cells, calcium flux fluo-8, FDSS agonist mode; at 2 µM; hits give high values
Sequence (P34981 whole entry, looked up): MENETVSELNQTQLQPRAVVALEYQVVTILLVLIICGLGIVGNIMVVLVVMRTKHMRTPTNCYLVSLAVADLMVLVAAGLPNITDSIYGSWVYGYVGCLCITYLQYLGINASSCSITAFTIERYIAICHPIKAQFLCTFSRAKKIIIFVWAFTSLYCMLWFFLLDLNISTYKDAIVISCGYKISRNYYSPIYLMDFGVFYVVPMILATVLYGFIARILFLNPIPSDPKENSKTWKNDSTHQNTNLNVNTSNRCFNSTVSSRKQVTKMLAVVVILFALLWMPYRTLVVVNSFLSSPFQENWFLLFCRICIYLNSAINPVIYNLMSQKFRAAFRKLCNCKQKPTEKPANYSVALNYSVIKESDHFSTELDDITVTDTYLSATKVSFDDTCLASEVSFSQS
From the text: NIH Chemical Genomics Center [NCGC] NIH Molecular Libraries Probe Centers Network [MLPCN] MLPCN Grant: MH089816-01 Assay Submitter (PI): Marvin Gershengorn This project aims to identify small drug-like molecules that activate (agonists) the thyrotropin releasing hormone (TRH) receptor (TRHR) or enhance its TRH-stimulated activity (allosteric enhancers). TRHR, a drug-accessible cell surface receptor expressed in specific brain regions, and its ligand TRH have been implicated in several central nervous system disorders, including depression and anxiety. Small molecule TRHR agonists or allosteric enhancers that are metabolically stable and able to cross the blood-brain barrier might serve as probes to elucidate the roles of brain TRH receptors in animal models, and might be valuable as lead compounds for the development of drugs to treat patients with central nervous system disorders. Upon TRHR-Gq activation in TRHR cells, intracellular calcium is released from stores in the endoplasmic reticulum. […] This primary screen measures compound-induced activation of calcium release.
For the HTS assay freshly prepared cells are plated at a density of 2000/well in 3 ul of complete DMEM medium containing 10% serum in 1536-well plates and cultured over night at 37 C in a humidified incubator with 5% CO2. The next day, 2 ul of a no wash calcium dye (ABD Bioquest) was added to the cells and plates were incubated at room temperature for 1 hour. For the assay, assay plates were loaded into the FDSS kinetic plate reader. A 10 cycle (1 second/cycle) baseline measurement is taken and then the FDSS online 1536 pintool delivers 23 nl of compound library (as well as TRH controls) to the plate. The plate is measured for kinetically at 1 cycle/sec for 180 seconds and is considered to be the agonist portion of the assay (eg, compounds which activate a positive calcium response during this portion are flagged as potential agonists). Following the 180 second read, 1 ul of either an EC20 (positive modulation assay) is delivered by an onboard pipette head. Measurements are taken kinetically for an additional 180 seconds. TRHR FDSS Screening Protocol 1. Reagent, 3 uL 2000 cells/well 1536 TC treated Black plate in media containing 10% FCS 2. Time, 18 hours, 33.5C 5% CO2 (cells grown at 37C) 3. Reagent, 2 uL ABD fluo-8 Ca dye 4. Time, 30 min-1.5hrs hours, Room temp (6 plates/batch) 5. Detector, EX 480/EM 530C, FDSS 10 cycles baseline (1sec/cycle) 6. Compound, 23 nL of stock solution from library 7. Detector, EX 480/EM 530C, FDSS […] (1sec/cycle) Agonist mode 8. Compound, 1 ul EC20 of TRH made up in HEPES HBSS, 10 nM final 9. Detector, EX 480/EM 530C, FDSS 100 cycles (1sec/cycle) Potentiator mode

activation, inactive:
CCc1ccccc1NC(=O)CCOc1ccccc1 0.744% and -1.55%
COc1cccc(NC(=O)Nc2ccc3c(c2)N(C)C(=O)c2ccccc2S3)c1 -0.213%
CCOC(=O)c1nnn(CC(=O)NC(=O)Nc2ccccc2F)c1C(=O)OCC 1.07%
C/C(=C/c1ccccc1)C(=O)N1CCN(c2ccccc2)CC1 -0.0779%
Cc1ccc2nc(N3C(=O)C(O)=C(C(=O)c4ccco4)C3c3cccc(O)c3)sc2c1 (stereo unspecified) 0.69%
O=C(CNC(=O)c1ccc(Cl)cc1Cl)OC(C(=O)Nc1cc(C(F)(F)F)ccc1Cl)c1ccccc1 (stereo unspecified) -0.435%
CCN(c1ccc(Cl)cc1)S(=O)(=O)c1nnc(NC(=O)c2ccco2)s1 -0.115%
COc1ccc(-c2nc(Cn3c(=O)cc(C)c4c(C)nn(-c5ccccc5)c43)c(C)o2)c(OC)c1 0.643%
Cc1ccc(CNC(=O)c2ccccc2CCc2ccccc2)cc1 0.513%
N#Cc1nc(/C=C/c2ccc(F)cc2)oc1NC1CCCCC1 0.903%
COC1=C/C(=C/c2c(N)n3nc(CC(=O)N4CCOCC4)sc3nc2=O)C=CC1=O 15.5%
COc1cccc(C(=O)Nc2ccc(-c3cc(C(F)(F)F)nn3-c3ccccc3)cc2)c1 1.81%
CCNS(=O)(=O)c1ccc(NC(=O)CSc2nc(-c3ccco3)cc(C(F)(F)F)n2)cc1 -0.0767%
CCOC(=O)c1cccc(NC(=O)c2cc(CN3CCCC3)on2)c1 0.429%
CCCC12CN3CC(CCC)(CN(C1)C3c1c[nH]c3ccc(OC)cc13)C2=O (stereo unspecified) 2.39%
CCOC(=O)c1cc2c(=O)n3ccccc3nc2n(CCCOC)c1=NC(=O)C(C)Oc1ccccc1 (stereo unspecified) 0.485%
Cc1cccc(-n2ncc(C(=O)N3CCN(c4ccc(Cl)cc4)CC3)c2C2CCN(C(=O)OC(C)(C)C)CC2)c1 3.67%
O=C(CSc1nc(C2CC2)nc2ccccc12)Nc1ccc2c(c1)OCCO2 -1.49%
COc1ccccc1N1CCN(S(=O)(=O)CCNC(=O)COc2ccc(F)cc2)CC1 -0.566%
COc1ccc(OCCCn2cccc2/C=C2/C(=N)N3OC(C)=CC3=NC2=O)cc1 -0.544%
COc1cc(Cl)c(NC(=O)CC(C)S(=O)(=O)c2cc3c(cc2C)NC(=O)CO3)c(OC)c1 (stereo unspecified) -0.196%
CCOc1ccc(CNC(=O)Cn2cc3c(n2)-c2c(oc(C(=O)N4CCCC4)c2C)CC3)cc1 -0.1%
Cc1cccc(C)c1-n1ncc(C(=O)NCCCN2CCCCC2)c1C1CCN(C(=O)OC(C)(C)C)CC1 0.838%
CCOC(=O)c1cc(-c2ccc(OC)c(S(=O)(=O)Nc3ccc(OC)cc3OC)c2)on1 1.19%
Cc1noc(C)c1-c1ccc2ncnc(NCc3ccc(F)c(F)c3)c2c1 21.5%
COc1ccccc1OCC(=O)Nc1nnc2n1CCS2 0.414%
COCCn1c(CCC(=O)Nc2cc(C)ccc2C)nc2cccnc21 -1.95%
CCOC(=O)C1CCCN(S(=O)(=O)c2cc(-c3cc(C)no3)ccc2OC)C1 (stereo unspecified) -0.0318%
CN1CCOc2cc(S(=O)(=O)N3CCN(S(=O)(=O)c4c(F)cccc4F)CC3)cnc21 -0.448%
COc1ccc(CNC(=O)Cc2coc3ccc(C(C)C)cc23)cc1 -0.0096%
Cc1ccc(S(=O)(=O)c2cn(Cc3ccccc3)c3cc(N4CCCC4)c(F)cc3c2=O)c(C)c1 0.661%
COc1ccccc1-n1c(-c2ccc(C)cc2)cn2c3c(=O)n(C)c(=O)n(C)c3nc12 0.636%
Cn1c(=O)[nH]c(=O)c2c1[nH]c(=S)n2Cc1ccccc1 0.0169%
Cc1cccc(N2CCN(c3c(CN4CCCC4)c(=O)oc4ccccc34)CC2)c1C 0.139%
N#Cc1nc(Nc2cccc(Cl)c2)nc(NC2CCCC2)n1 -2.51%
O=C1CC(c2nnc(Cc3ccc(Cl)cc3)o2)CN1c1ccccc1 (stereo unspecified) -0.928%
COc1ccc(CNC(=O)CCc2c(C)nn(-c3ccc(N4CCCC4)nn3)c2C)cc1 0.0444%
CCc1ccc(-n2nnc(-c3nc(-c4ccccc4)no3)c2C)cc1 0.119%
O=C(Cc1ccc(Cl)cc1)NCC(c1cccs1)S(=O)(=O)c1ccc(Cl)cc1 (stereo unspecified) -0.0259%
CC(=O)c1ccc(NC(=O)CSc2nc(-c3ccccc3F)nc3c2c(=O)n(C)c(=O)n3C)cc1 0.407%
CCOc1cccc2c1N[C@@H](c1ccc(C(=O)O)cc1)[C@H]1CC=C[C@@H]21 0.0412%
CC(=O)Nc1c(C)nn(-c2ccccc2)c1N1CCC(C(=O)Nc2cc(Cl)ccc2C)CC1 -0.0803%
CCOc1ccc(/C=C(\C#N)c2nc3ccccc3c(=O)[nH]2)cc1OC 2.27%
COc1cccc(N2CCN(C(=O)CCCCCn3c(=O)[nH]c4ccccc4c3=O)CC2)c1 -0.437%
CCc1ccc2oc(-c3ccc(C)c(NC(=O)/C=C/c4ccco4)c3)nc2c1 -0.323%
COc1ccc(CCNC(=O)Cn2c(=O)cc(C(F)(F)F)c3c(C)nn(C)c32)c(OC)c1 -0.214%
Cc1cccc2c(=O)cc(CSc3ccccc3NC(=O)C(C)C)[nH]c12 0.235%

activation, active:
COc1cc(/C=C(\C#N)c2nc3c(s2)CC(C)CC3)ccc1O (stereo unspecified) 38.3%
CCN(CC)c1ccc2cc(C(N)=O)/c(=N\NC(=O)c3ccncc3)oc2c1 81.7%
CCOC(=O)c1[nH]c2ccc(C)cc2c1N=C(C)N(C)C 32.1%
Nc1c(C(=O)c2cccs2)sc2nsc(SCCN3CCCCC3)c12 99.5%
CN(C)c1ccc(/C=C2\NC(=S)N(Cc3ccccc3)C2=O)cc1 94.7%
NC(=O)c1ccc(NC(=O)COC(=O)c2c3c(nc4ccccc24)/C(=C\c2ccc4c(c2)OCO4)CCC3)cc1 50.8%
Cc1cc2nc3c(=O)n(Cc4ccccc4)c(=O)[nH]c3nc2cc1N 134%
Cc1ccc2nc(/C(C#N)=C/c3ccc(-c4ccc(C(=O)OC(C)C)cc4)o3)[nH]c2c1 69.6%
COc1cc(/C=C2/SC(=S)N(Cc3ccccc3)C2=O)cc(OC)c1O 33.6%
